For 40 molecules, fold change and cell count results are on record in PubChem BioAssay.

The structures appear in SMILES notation. Values joined by “and” are separate entries in the source; they are usually repeats but may differ in a detail not shown here. Equal entries are not always repeated.

One test can be described thus: sensitizers of A549 cells to miR-34 induction, primary screen, imaging, A549 dox-inducible miR-34, nuclei and caspase counts (AID 1347080). Further: test concentration not given here. The settings on record: A549 miR-34 inducible, Hoechst nuclei count, 48 h; measured here: relative caspase fold change +Dox/-Dox.
With `O=C(Nc1cccc(Cl)c1)c1ccccn1`, the fold change worked out at 0.991.

Regarding `Cc1ccc(C(=O)N(CCCN)C(c2oc3cc(Cl)ccc3c(=O)c2Cc2ccccc2)C(C)C)cc1` (centres undefined), the fold change is 0.732.

Take `O=c1ncccn1C1OC(CO)C(O)C1O` (centres undefined): the fold change amounted to 0.461.

For the molecule `C=CC(C)(O)CCC1[C@@]2(C)CCCC(C)(C)C2CC[C@@]1(C)O` (some centres undefined), the fold change stood at 0.879.

For `N#CCC(C1CCCC1)n1cc(-c2ncnc3[nH]ccc23)cn1` (centres undefined), the fold change is 0.563 and 1.09.

Take `COc1cc(C(C)=O)ccc1O`: the fold change came to 0.815.

Turning to `Cc1[nH]c2ccccc2c1C1=C(NCCc2ccc(F)cc2)C(=O)N(C)C1=O`, the fold change was 0.466.

In the case of `CCN(CC)C(=O)C(C#N)=Cc1cc(O)c(O)c([N+](=O)[O-])c1`, the fold change came to 1.41.

In the case of `Cc1cccc(C)c1OCC(=O)NC(Cc1ccccc1)C(O)CC(Cc1ccccc1)NC(=O)C(C(C)C)N1CCCNC1=O` (centres undefined), the fold change was determined as 0.797.

As for `N#CC1C[C@@H]2C[C@H]2N1C(=O)C(N)C12CC3CC(CC(O)(C3)C1)C2` (some centres undefined), the fold change came out at 0.858.

With `Cc1cc(C)nc(NS(=O)(=O)c2ccc(NC(=S)NC(=O)COc3ccc(Br)cc3Cl)cc2)n1`, the fold change was 1.42.

As for `O=C(c1ccc(C=Cc2n[nH]c3ccccc23)cc1)N1CCNCC1`, the fold change was 0.981.

In the case of `Nc1nc(CC(=O)Nc2ccc(CCNCC(O)c3ccccc3)cc2)cs1` (centres undefined), the fold change amounted to 1.03.

For `NC(=O)C(CCC(F)(F)F)N(Cc1ccc(-c2ncon2)cc1F)S(=O)(=O)c1ccc(Cl)cc1` (centres undefined), the fold change amounted to 0.873.

`CC1(C)OC2C[C@H]3[C@@H]4CCC5=CC(=O)CC[C@]5(C)[C@]4(F)C(O)C[C@]3(C)[C@@]2(C(=O)CCl)O1` (some centres undefined): the fold change came to 0.816.

Take `CC1(C)S[C@@H]2C(NC(=O)C(C(=O)O)c3ccccc3)C(=O)N2C1C(=O)O` (some centres undefined): the fold change turned out to be 0.816.

For `O=C(O)C1=COC(OC2OC(CO)C(O)C(O)C2O)[C@@H]2C(CO)=CC[C@H]12` (some centres undefined), the fold change was 1.02.

As for `CC1=C(CC(=O)O)c2cc(F)ccc2C1=Cc1ccc(S(C)=O)cc1` (centres undefined), the fold change is 0.667.

For the molecule `NC1=N[C@@]2(c3cc(NC(=O)c4ccc(F)cn4)ccc3F)COC[C@@H]2CS1`, the fold change amounted to 1.51.

For `OCC1OC(Oc2ccc(O)cc2)C(O)C(O)C1O` (centres undefined), the fold change turned out to be 1.01.

As for `CCC1OC(=O)CC(O)C(C)C(O[C@H]2OC(C)C(O[C@H]3C[C@@](C)(O)C(O)C(C)O3)C(N(C)C)C2O)C(CC=O)CC(C)C(=O)C=CC(C)=CC1COC1OC(C)C(O)C(OC)C1OC` (some centres undefined), the fold change came out at 0.768.

As for `C[C@]12CC[C@H]3c4ccc(O)cc4CC[C@H]3[C@@H]1CCC2OC(=O)CCC1CCCC1` (some centres undefined), the fold change was determined as 0.876.

As for `CNC1CN(c2ccc3c(=O)c(C(=O)O)cn(-c4nccs4)c3n2)CC1OC` (centres undefined), the fold change turned out to be 0.345.

Take `COc1cc(CCC(C)=O)ccc1O`: the fold change is 0.351.

For `N#CC(=Cc1ccc(O)c(O)c1)C(=O)NCc1ccccc1`, the fold change worked out at 1.14.

`C#C[C@@]1(O)CC[C@H]2[C@@H]3CCc4cc(OC)ccc4[C@@H]3CC[C@@]21C`: the fold change is 0.824.

`CCNC(=O)Nc1ccc(-c2nc3c(c(N4CCOCC4C)n2)CCN(C2COC2)C3)cc1` (centres undefined): the fold change was determined as 0.555.

Turning to `CC1(C)S[C@H]2C(NC(=O)C(N)c3ccc(O)cc3)C(=O)N2C1C(=O)O` (some centres undefined), the fold change came to 0.573.

In the case of `CC(C)c1onc(-c2c(Cl)cccc2Cl)c1COc1ccc(C=Cc2cccc(C(=O)O)c2)c(Cl)c1`, the fold change came out at 1.37.

Still in this test, the particulars now being: A549 miR-34 inducible, Hoechst nuclei count, 48 h; measured here: total cells with miR-34 induction; stronger effect = lower value.
Regarding `CC(=O)OCC(=O)[C@]12N=C(C)O[C@@H]1C[C@H]1[C@@H]3CCC4=CC(=O)C=C[C@]4(C)[C@@H]3C(O)C[C@@]12C` (some centres undefined), the cell count came out at 5010.

For the molecule `O=C(C=Cc1ccc(O)c(O)c1)c1ccc(O)cc1O`, the cell count is 8780.

As for `CC(C)=CCC[C@](C)(OC1OC(COC2OCC(O)C(O)C2O)C(O)C(O)C1O)C1CC[C@]2(C)[C@@H]1C(O)C[C@H]1[C@@]3(C)CCC(OC4OC(CO)C(O)C(O)C4O)C(C)(C)[C@@H]3CC[C@]12C` (some centres undefined), the cell count was determined as 7600.

In the case of `COc1c(C)c2c(c(O)c1CC=C(C)CCC(=O)OCCN1CCOCC1)C(=O)OC2`, the cell count was 1830.

On to `CC(=Cc1ccc(C(=O)O)cc1)c1ccc2c(c1)C(C)(C)CCC2(C)C`, for which the cell count stood at 8250.

Turning to `Cc1ccc(C2OC(CO)C(O)C(O)C2O)cc1Cc1ccc(-c2ccc(F)cc2)s1` (centres undefined), the cell count was determined as 9160.

Consider `CNCc1cc(-c2ccccc2F)n(S(=O)(=O)c2cccnc2)c1`, for which the cell count worked out at 8460.

On to `OCC(CO)NC1C[C@@](O)(CO)C(O)C(O)C1O` (some centres undefined), for which the cell count stood at 8490.

Turning to `COc1cc(C=CC(=O)N2CCN(CC(=O)N3CCCC3)CC2)cc(OC)c1OC`, the cell count amounted to 8470.

Consider `O=C(O)C1=CC(O)C(O)C(O)C1` (centres undefined), for which the cell count was found to be 9710.

Consider `Cc1ccc(C(=O)NCCCCCC(=O)Nc2ccccc2N)cc1`, for which the cell count turned out to be 4890.

For the molecule `O=C(Nc1cccc(Cl)c1)c1ccccn1`, the cell count is 7550.

As to `Cc1ccc(C(=O)N(CCCN)C(c2oc3cc(Cl)ccc3c(=O)c2Cc2ccccc2)C(C)C)cc1` (centres undefined), the cell count stood at 1220.

For `O=c1ncccn1C1OC(CO)C(O)C1O` (centres undefined), the cell count came to 8580.

Regarding `C=CC(C)(O)CCC1[C@@]2(C)CCCC(C)(C)C2CC[C@@]1(C)O` (some centres undefined), the cell count worked out at 8210.

Take `N#CCC(C1CCCC1)n1cc(-c2ncnc3[nH]ccc23)cn1` (centres undefined): the cell count was 8730 and 7580.

As for `COc1cc(C(C)=O)ccc1O`, the cell count is 7660.

Consider `Cc1[nH]c2ccccc2c1C1=C(NCCc2ccc(F)cc2)C(=O)N(C)C1=O`, for which the cell count amounted to 2210.

With `CCN(CC)C(=O)C(C#N)=Cc1cc(O)c(O)c([N+](=O)[O-])c1`, the cell count was found to be 8600.

`Cc1cccc(C)c1OCC(=O)NC(Cc1ccccc1)C(O)CC(Cc1ccccc1)NC(=O)C(C(C)C)N1CCCNC1=O` (centres undefined): the cell count was 6290.

As for `N#CC1C[C@@H]2C[C@H]2N1C(=O)C(N)C12CC3CC(CC(O)(C3)C1)C2` (some centres undefined), the cell count worked out at 7460.

`Cc1cc(C)nc(NS(=O)(=O)c2ccc(NC(=S)NC(=O)COc3ccc(Br)cc3Cl)cc2)n1`: the cell count is 7550.

As to `O=C(c1ccc(C=Cc2n[nH]c3ccccc23)cc1)N1CCNCC1`, the cell count is 2420.

In the case of `Nc1nc(CC(=O)Nc2ccc(CCNCC(O)c3ccccc3)cc2)cs1` (centres undefined), the cell count was 8660.

In the case of `NC(=O)C(CCC(F)(F)F)N(Cc1ccc(-c2ncon2)cc1F)S(=O)(=O)c1ccc(Cl)cc1` (centres undefined), the cell count was 6710.

With `CC1(C)OC2C[C@H]3[C@@H]4CCC5=CC(=O)CC[C@]5(C)[C@]4(F)C(O)C[C@]3(C)[C@@]2(C(=O)CCl)O1` (some centres undefined), the cell count was determined as 4440.

Consider `CC1(C)S[C@@H]2C(NC(=O)C(C(=O)O)c3ccccc3)C(=O)N2C1C(=O)O` (some centres undefined), for which the cell count was 8430.

Regarding `O=C(O)C1=COC(OC2OC(CO)C(O)C(O)C2O)[C@@H]2C(CO)=CC[C@H]12` (some centres undefined), the cell count came out at 9820.

As for `CC1=C(CC(=O)O)c2cc(F)ccc2C1=Cc1ccc(S(C)=O)cc1` (centres undefined), the cell count was 7920.

Consider `NC1=N[C@@]2(c3cc(NC(=O)c4ccc(F)cn4)ccc3F)COC[C@@H]2CS1`, for which the cell count is 8500.

On to `OCC1OC(Oc2ccc(O)cc2)C(O)C(O)C1O` (centres undefined), for which the cell count amounted to 7730.

Regarding `CCC1OC(=O)CC(O)C(C)C(O[C@H]2OC(C)C(O[C@H]3C[C@@](C)(O)C(O)C(C)O3)C(N(C)C)C2O)C(CC=O)CC(C)C(=O)C=CC(C)=CC1COC1OC(C)C(O)C(OC)C1OC` (some centres undefined), the cell count came out at 8760.

Turning to `C[C@]12CC[C@H]3c4ccc(O)cc4CC[C@H]3[C@@H]1CCC2OC(=O)CCC1CCCC1` (some centres undefined), the cell count worked out at 8050.

For `CNC1CN(c2ccc3c(=O)c(C(=O)O)cn(-c4nccs4)c3n2)CC1OC` (centres undefined), the cell count was 1410.

As to `COc1cc(CCC(C)=O)ccc1O`, the cell count came out at 7540.

On to `N#CC(=Cc1ccc(O)c(O)c1)C(=O)NCc1ccccc1`, for which the cell count was determined as 6440.

On to `C#C[C@@]1(O)CC[C@H]2[C@@H]3CCc4cc(OC)ccc4[C@@H]3CC[C@@]21C`, for which the cell count worked out at 7730.

Take `CCNC(=O)Nc1ccc(-c2nc3c(c(N4CCOCC4C)n2)CCN(C2COC2)C3)cc1` (centres undefined): the cell count was 2790.

As for `CC1(C)S[C@H]2C(NC(=O)C(N)c3ccc(O)cc3)C(=O)N2C1C(=O)O` (some centres undefined), the cell count was found to be 8190.

For `CC(C)c1onc(-c2c(Cl)cccc2Cl)c1COc1ccc(C=Cc2cccc(C(=O)O)c2)c(Cl)c1`, the cell count was 7080.
